# Unmarked numbers belong to inactive results. Inconclusive results are not listed. The source made the active and inactive calls. Unless noted, calls follow the shape of the dose curve; as a rule, active = well fitted curve in the direction sought with a large enough effect; inconclusive = small, poorly fitted or top-dose-only effect, or another doubt; inactive = no such curve, though single readings can be large; an effect the other way counts as inactive or inconclusive.
# Legend:
# [1] = molecular target: Lysosomal acid glucosylceramidase (Homo sapiens) (UniProt P04062); experiment: Glucocerebrosidase-p2 (AID 348; in the data active = potency below about 10 µM; also: potency is read from the fitted curve at half-maximal effect); conditions: purified GBA, blue fluorogenic substrate, 40 min
# Sequence of Lysosomal acid glucosylceramidase (Homo sapiens) (P04062 whole entry, looked up): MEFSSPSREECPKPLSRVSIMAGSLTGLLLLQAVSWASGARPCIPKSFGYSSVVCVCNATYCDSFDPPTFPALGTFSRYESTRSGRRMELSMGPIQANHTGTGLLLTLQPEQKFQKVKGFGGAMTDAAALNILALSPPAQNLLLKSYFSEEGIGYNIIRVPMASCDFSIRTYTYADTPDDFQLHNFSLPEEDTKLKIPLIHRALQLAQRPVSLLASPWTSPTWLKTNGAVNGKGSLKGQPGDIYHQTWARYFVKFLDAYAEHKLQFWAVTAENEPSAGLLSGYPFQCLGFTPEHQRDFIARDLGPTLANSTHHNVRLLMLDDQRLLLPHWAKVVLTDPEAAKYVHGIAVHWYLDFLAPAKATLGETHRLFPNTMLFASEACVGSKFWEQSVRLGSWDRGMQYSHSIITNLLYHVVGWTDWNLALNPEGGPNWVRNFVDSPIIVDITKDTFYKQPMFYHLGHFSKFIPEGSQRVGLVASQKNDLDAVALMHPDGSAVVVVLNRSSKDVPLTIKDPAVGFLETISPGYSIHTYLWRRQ
# How it was run: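 Compounds titrated from 0.6 nM upwards against 0.2 nM enzyme in pH 5.9 citric acid/KH2PO4, taurocholate, tween-20; blue fluorogenic substrate 80 uM, 40 min room temperature, stopped and read Ex 365/Em 440 for AC50.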
# [2] = AP1 Signaling Pathway (AID 357; active = well fitted curve in either direction with a large enough effect, not every such curve was filed as active; also: % is scaled to controls: 0 for no effect and ±100 for the full control effect); conditions: ME-180 AP-1-bla reporter, EGF-induced, beta-lactamase ratio, 5 h; at 7.69 µM (top of the series) unless noted
# How it was run: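 Titration-series screen for positive or negative modulators of EC50 EGF-induced signaling in ME-180 cells carrying an AP-1-driven beta-lactamase reporter. After 5 hours at 37 degrees Celsius, CCF4 460nm/530nm emission ratio gave %Activity; AC50 values derived.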
# [3] = NFAT Signaling Pathway (AID 444; active = well fitted curve in either direction with a large enough effect, not every such curve was filed as active;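 also: carbachol stimulus at about its EC50 of 1 µM final; % is scaled to controls: 0 for no effect and ±100 for the full control effect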); conditions: Jurkat NFAT-bla M1, carbachol, beta-lactamase ratio, 5 h; at 7.69 µM (top of the series) unless noted
# How it was run: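 Jurkat cells with NFAT-driven β-lactamase reporter and co-expressed M1 receptor, stimulated with carbachol (final 1 uM, ~EC50), compound titration, 5 h at 37 °C. CCF4 loaded 1 h at RT; 460/530 nm ratio gave %activity and AC50.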
# [4] = Stat Signaling Pathway (AID 446; active = well fitted curve in either direction with a large enough effect, not every such curve was filed as active;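 also: ME-180 cervical cancer cells given 40 pM IL-6 alongside compound; SIE-controlled beta-lactamase reporter measured as 460/530 nm FRET emission ratio; % is scaled to controls: 0 for no effect and ±100 for the full control effect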); conditions: ME-180 (cervical carcinoma) SIE beta-lactamase reporter, IL-6 stimulated, 5 h; at 7.69 µM (top of the series) unless noted
# How it was run: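 IL-6/STAT signaling read in ME-180 cells via an SIE beta-lactamase reporter. Stimulus was 40 pM IL-6 (its AC50) for 5 hrs, so both activation and inhibition register.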
# [5] = molecular target: Glucocorticoid receptor (Homo sapiens) (UniProt P04150); experiment: GR-GFP Redistribution (AID 450;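 active = compounds whose dose series gives a full or clear partial fitted curve of increased nuclear translocation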; also: potency is read from the fitted curve at half-maximal effect); conditions: U2OS GR-GFP nuclear translocation, laser cytometry, 2 h
# Sequence of Glucocorticoid receptor (Homo sapiens) (P04150 whole entry, looked up, the tested form may be a part): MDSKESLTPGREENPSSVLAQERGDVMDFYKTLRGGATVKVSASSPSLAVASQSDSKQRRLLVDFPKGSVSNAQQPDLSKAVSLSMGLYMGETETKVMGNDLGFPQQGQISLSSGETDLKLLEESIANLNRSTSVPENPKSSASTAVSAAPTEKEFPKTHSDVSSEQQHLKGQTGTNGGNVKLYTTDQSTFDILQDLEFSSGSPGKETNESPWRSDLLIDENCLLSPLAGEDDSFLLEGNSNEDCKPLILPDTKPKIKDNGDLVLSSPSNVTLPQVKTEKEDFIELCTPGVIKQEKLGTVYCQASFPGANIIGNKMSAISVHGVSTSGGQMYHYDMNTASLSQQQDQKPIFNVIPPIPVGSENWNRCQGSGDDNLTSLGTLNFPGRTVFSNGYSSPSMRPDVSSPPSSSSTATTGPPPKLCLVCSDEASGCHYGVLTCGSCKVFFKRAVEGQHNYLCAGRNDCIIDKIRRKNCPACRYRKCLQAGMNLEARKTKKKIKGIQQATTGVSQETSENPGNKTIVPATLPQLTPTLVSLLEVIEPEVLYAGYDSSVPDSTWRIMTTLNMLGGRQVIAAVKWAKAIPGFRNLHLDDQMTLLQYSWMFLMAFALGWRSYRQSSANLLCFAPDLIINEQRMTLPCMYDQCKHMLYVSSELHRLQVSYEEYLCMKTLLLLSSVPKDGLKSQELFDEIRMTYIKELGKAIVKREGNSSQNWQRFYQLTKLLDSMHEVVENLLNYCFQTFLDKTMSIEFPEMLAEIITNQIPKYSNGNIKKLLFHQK
# [6] = molecular target: Glucocorticoid receptor (Homo sapiens) (UniProt P04150); experiment: GR-EFC Redistribution (AID 451; calls by dose curve; also: potency is read from the fitted curve at half-maximal effect); conditions: CHO-K1 GR-EFC translocation, beta-gal luminescence, 2 h
# How it was run: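 CHO-K1 cells expressing nuclear EA and GR-ED fragments of b-gal; compounds titrated up to 46 uM final, 2 h at 37 C. GR nuclear translocation read as complemented b-gal luminescence after 1 h RT detection.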
# [7] = molecular target: Mitogen-activated protein kinase 10 (Mus musculus) (UniProt Q61831); experiment: JNK3 AlphaScreen Assay (AID 530; active = well fitted curve in either direction with a large enough effect, not every such curve was filed as active;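 also: kinase came from lysate of stimulated human HepG2 cells; signal reports phosphorylation of biotinylated GST-cJun 1-79 at Ser73 with 10 µM ATP; % is scaled to controls: 0 for no effect and ±100 for the full control effect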); conditions: JNK3 lysate, c-Jun phosphorylation; series mostly up to 11.4 µM
# How it was run: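 qHTS format: compounds tested as titrations against IL-1beta/TNF-alpha-activated HepG2 lysate JNK3 with biotin-GST-cJun substrate and 10 uM ATP at room temperature. Loss of anti-phospho-cJun AlphaScreen signal indicates inhibition.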
# [8] = molecular target: 3',5'-cyclic-AMP phosphodiesterase 4B (Homo sapiens) (UniProt Q07343); experiment: qHTS Assay for Inhibitors of PDE-IV (AID 607; active = well fitted activation curve with a large enough effect in the main read-out, with a control signal flat, not every such curve was filed as active; also: % of control where 0% means no effect); conditions: HEK293 ACTOne CNG channel cells, membrane potential fluorescence; series mostly up to 22.9 µM
# Sequence of 3',5'-cyclic-AMP phosphodiesterase 4B (Homo sapiens) (Q07343 whole entry, looked up): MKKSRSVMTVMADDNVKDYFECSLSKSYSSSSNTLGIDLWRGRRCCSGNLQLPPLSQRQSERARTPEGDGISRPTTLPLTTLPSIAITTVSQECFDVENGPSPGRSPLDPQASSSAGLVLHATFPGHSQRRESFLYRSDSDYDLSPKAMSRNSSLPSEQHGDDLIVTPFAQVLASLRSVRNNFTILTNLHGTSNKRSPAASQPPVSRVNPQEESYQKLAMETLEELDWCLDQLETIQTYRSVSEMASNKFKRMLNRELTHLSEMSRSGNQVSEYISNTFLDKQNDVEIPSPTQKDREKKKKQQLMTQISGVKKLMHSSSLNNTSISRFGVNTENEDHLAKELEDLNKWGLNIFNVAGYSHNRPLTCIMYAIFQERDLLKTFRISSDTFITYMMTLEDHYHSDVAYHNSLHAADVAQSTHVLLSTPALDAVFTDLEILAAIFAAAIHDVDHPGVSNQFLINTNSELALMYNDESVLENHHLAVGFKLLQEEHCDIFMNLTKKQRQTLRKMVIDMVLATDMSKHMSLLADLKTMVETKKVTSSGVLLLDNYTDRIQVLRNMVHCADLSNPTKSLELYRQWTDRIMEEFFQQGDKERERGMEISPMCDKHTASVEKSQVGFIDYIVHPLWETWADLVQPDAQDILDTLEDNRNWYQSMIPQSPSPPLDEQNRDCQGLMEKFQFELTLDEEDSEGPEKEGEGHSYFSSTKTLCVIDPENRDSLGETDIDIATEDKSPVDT
# How it was run: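 Live HEK293 cells with a modified cyclic nucleotide-gated (CNG) channel report intracellular cAMP via membrane-potential dye fluorescence (ex 535/em 590 nm). Endogenous PDE-IV was targeted. Compounds were tested at up to 22.9 uM final; RO 20-1724 100 uM served as control.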
# [9] = molecular target: ATP-dependent 6-phosphofructokinase (Trypanosoma brucei brucei) (UniProt O15648); experiment: qHTS Assay to Find Inhibitors of T. brucei phosphofructokinase: hit validation (AID 492961); also: % is scaled to controls: 0 for no effect and ±100 for the full control effect; conditions: T. brucei PFK, ADP-Glo luminescence; series mostly up to 51.4 µM
# Sequence of ATP-dependent 6-phosphofructokinase (Trypanosoma brucei brucei) (O15648 whole entry, looked up): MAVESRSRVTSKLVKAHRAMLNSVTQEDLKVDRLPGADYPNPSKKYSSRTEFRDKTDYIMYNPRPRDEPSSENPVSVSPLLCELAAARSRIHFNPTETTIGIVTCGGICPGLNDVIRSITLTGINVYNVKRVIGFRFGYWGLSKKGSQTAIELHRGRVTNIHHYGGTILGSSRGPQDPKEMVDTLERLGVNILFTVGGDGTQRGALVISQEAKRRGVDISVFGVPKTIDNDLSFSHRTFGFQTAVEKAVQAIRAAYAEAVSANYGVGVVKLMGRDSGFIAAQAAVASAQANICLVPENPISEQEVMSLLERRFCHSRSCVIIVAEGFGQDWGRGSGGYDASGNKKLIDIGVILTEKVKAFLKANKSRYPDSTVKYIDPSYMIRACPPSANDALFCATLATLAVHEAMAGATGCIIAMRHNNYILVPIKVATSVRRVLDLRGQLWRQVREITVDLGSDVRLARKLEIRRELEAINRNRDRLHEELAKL
# How it was run: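 Luminescence from ADP-Glo reports ADP generated as T. brucei PFK (1.25 nM) phosphorylates 0.5 mM fructose-6-phosphate using 0.1 mM ATP. Reactions ran 45 min at room temperature, pH 8.0.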
# [10] = qHTS profiling for inhibitors of Plasmodium falciparum proliferation (AID 504749); also: potency is read from the fitted curve at half-maximal effect;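 as to activity, negative = inhibition: 0% = DMSO vehicle and full inhibition = artemisinin control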; as to all read-outs here: nearly all actives have a fitted effect of over 60% in size; conditions: P. falciparum in erythrocytes, SYBR Green DNA, 72 h; for activity, negative = inhibition: at 28.7 µM (top of the series)
# How it was run: (§1)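 Readout was DNA-dye fluorescence from lysed cultures, ex 485/em 535 nm. Parasitized red cells had grown 72 h with compound; data scaled between 0.29 uM artemisinin and DMSO wells and corrected using vehicle-only plates.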
# AS120 = experiment: as above; conditions: P. falciparum in erythrocytes, SYBR Green DNA, 72 h; series mostly up to 28.7 µM
# How it was run: as §1
# ATS189 = experiment: as above; conditions: P. falciparum in erythrocytes, SYBR Green DNA, 72 h; series mostly up to 28.7 µM
# How it was run: as §1
# W2 = experiment: as above; conditions: P. falciparum in erythrocytes, SYBR Green DNA, 72 h; series mostly up to 28.7 µM
# How it was run: as §1
# [11] = molecular target: Cytochrome P450 1A2 (Homo sapiens) (UniProt P05177); experiment: p450-cyp1a2 (AID 410; calls by dose curve; also: potency is read from the fitted curve at half-maximal effect;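 as to activity change, negative = inhibition: -100% = full effect of reference inhibitor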); conditions: recombinant CYP1A2, luciferin-ME demethylation, luminescence; series mostly up to 11.4 µM
# Sequence of Cytochrome P450 1A2 (Homo sapiens) (P05177 whole entry, looked up): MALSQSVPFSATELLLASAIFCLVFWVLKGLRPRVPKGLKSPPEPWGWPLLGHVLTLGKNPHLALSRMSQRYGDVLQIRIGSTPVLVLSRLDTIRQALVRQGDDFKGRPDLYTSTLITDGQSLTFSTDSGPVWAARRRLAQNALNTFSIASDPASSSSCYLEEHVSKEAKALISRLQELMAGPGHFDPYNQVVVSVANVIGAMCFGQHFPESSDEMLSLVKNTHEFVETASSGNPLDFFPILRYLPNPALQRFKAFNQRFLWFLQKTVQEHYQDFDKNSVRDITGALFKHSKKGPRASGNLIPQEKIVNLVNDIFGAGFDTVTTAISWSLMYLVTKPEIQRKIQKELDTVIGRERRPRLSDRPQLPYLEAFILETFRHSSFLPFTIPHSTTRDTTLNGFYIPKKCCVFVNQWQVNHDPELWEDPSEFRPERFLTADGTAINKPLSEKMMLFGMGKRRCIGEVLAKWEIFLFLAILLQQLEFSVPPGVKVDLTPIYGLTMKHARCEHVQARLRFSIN
# How it was run: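 Human CYP1A2 (20nM) demethylated Luciferin-ME at its Km (100uM) in 100mM KPO4. After 10 min compound preincubation, NADPH regeneration ran the reaction 60 min at room temperature. Luciferin was read by luminescence, normalized to 57 uM furafylline.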
# [12] = molecular target: Cytochrome P450 2C9 (Homo sapiens) (UniProt P11712); experiment: qHTS Assay for Inhibitors and Substrates of Cytochrome P450 2C9 (AID 883); conditions: recombinant CYP2C9, luciferin-H luminescence, 60 min; series mostly up to 11.4 µM; also: potency is read from the fitted curve at half-maximal effect; nearly all actives have a fitted effect of over 60% in size
# Sequence of Cytochrome P450 2C9 (Homo sapiens) (P11712 whole entry, looked up): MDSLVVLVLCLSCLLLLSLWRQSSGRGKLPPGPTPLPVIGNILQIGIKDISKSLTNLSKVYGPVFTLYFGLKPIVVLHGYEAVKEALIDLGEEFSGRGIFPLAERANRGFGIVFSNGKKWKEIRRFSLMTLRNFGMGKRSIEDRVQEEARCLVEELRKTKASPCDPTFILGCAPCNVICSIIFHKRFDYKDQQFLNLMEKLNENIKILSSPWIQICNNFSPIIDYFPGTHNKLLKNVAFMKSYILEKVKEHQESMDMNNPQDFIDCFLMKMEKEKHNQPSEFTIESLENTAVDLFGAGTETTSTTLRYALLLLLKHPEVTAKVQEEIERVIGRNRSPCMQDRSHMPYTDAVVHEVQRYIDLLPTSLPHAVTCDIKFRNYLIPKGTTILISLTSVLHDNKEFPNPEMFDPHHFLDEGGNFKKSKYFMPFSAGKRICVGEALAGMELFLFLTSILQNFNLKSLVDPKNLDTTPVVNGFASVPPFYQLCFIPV
# How it was run: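 10nM CYP2C9 + 100uM Luciferin-H (=KM), 25mM KPO4; cpd 10 min 37C; NADPH regen, 60 min 37C; stop/detect with P450 Glo-Buffer 20 min; luminescence. Norm. to 57uM sulphaphenazole as full inhibition.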
# [13] = molecular target: Cytochrome P450 3A4 (Homo sapiens) (UniProt P08684); experiment: qHTS Assay for Activators of Cytochrome P450 3A4 (AID 885); conditions: recombinant CYP3A4, Luciferin-PPXE luminescence, 60 min; series mostly up to 11.4 µM; also: nearly all actives have a fitted effect of over 65% in size
# How it was run: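 Quantitative HTS format: compounds preincubated with 20nM human CYP3A4 and Luciferin-PPXE substrate at KM, reaction started by NADPH regeneration, stopped after 60 min, luciferase luminescence read 20 min later.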
# [14] = molecular target: Cytochrome P450 2D6 (Homo sapiens) (UniProt P10635); experiment: qHTS Assay for Inhibitors and Substrates of Cytochrome P450 2D6 (AID 891); conditions: recombinant CYP2D6, luciferin-ME EGE luminescence; series mostly up to 11.4 µM;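 also: luciferin methyl ether substrate demethylated by CYP2D6 with NADPH regeneration; % is scaled to controls: 0 for no effect and ±100 for the full control effect; nearly all actives have a fitted effect of over 60% in size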
# Sequence of Cytochrome P450 2D6 (Homo sapiens) (P10635 whole entry, looked up): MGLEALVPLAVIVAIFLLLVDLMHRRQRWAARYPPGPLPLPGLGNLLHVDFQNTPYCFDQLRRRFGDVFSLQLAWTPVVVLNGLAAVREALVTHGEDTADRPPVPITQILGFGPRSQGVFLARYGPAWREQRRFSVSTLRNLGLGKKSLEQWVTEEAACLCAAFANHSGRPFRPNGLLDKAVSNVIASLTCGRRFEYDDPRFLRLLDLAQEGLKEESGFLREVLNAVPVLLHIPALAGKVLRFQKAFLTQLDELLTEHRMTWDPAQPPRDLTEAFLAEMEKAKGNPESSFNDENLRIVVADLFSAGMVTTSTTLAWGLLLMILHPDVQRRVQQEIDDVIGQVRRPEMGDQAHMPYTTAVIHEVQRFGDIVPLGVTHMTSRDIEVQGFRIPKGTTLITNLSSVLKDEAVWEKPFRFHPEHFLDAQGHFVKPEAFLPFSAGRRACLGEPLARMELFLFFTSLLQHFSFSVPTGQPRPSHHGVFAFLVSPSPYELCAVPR
# How it was run: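 Human CYP2D6 (5 nM) with 30 uM Luciferin-ME EGE (at Km) in 100 mM KPO4, compound preincubated 10 min, then NADPH regeneration system for 60 min at room temperature. Luciferin read by luminescence; normalized to 1.43 uM quinidine.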
# [15] = molecular target: Cytochrome P450 2C19 (Homo sapiens) (UniProt P33261); experiment: qHTS Assay for Inhibitors and Substrates of Cytochrome P450 2C19 (AID 899); conditions: recombinant CYP2C19, luciferin-H EGE luminescence; series mostly up to 11.4 µM; also: nearly all actives have a fitted effect of over 60% in size; also: potency is read from the fitted curve at half-maximal effect
# Sequence of Cytochrome P450 2C19 (Homo sapiens) (P33261 whole entry, looked up): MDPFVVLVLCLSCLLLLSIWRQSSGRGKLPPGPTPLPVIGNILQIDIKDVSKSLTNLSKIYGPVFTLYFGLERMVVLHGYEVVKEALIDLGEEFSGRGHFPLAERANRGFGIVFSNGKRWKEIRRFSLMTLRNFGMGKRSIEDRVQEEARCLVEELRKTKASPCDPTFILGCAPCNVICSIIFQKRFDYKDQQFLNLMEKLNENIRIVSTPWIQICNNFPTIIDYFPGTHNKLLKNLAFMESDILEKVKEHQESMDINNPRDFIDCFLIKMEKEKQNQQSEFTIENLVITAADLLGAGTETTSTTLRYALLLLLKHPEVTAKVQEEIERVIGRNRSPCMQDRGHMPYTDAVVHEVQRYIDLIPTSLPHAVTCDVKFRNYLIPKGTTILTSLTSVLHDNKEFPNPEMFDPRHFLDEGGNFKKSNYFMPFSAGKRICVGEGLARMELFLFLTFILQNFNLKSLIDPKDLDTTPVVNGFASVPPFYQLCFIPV
# How it was run: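 Luminescent read-out of luciferin formed from Luciferin-H EGE (10uM, equal to KM). Enzyme 5nM in 50mM KPO4; compound added, 10 min at 37C, then NADPH regenerating system for 60 min at 37C. Full inhibition defined by 57uM ketoconazole.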
# [16] = molecular target: Cytochrome P450 3A4 (Homo sapiens) (UniProt P08684); experiment: qHTS Assay for Inhibitors and Substrates of Cytochrome P450 3A4 (AID 884); conditions: recombinant CYP3A4, Luciferin-PPXE luminescence; series mostly up to 57.1 µM; also: % is scaled to controls: 0 for no effect and ±100 for the full control effect; nearly all actives have a fitted effect of over 50% in size
# How it was run: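 20 nM human CYP3A4 with 25 uM Luciferin-PPXE (at KM) in 200 mM KPO4, preincubated 10 min with compound; NADPH regeneration started a 60 min RT reaction. Luciferin detected by luminescence, normalized to 57 uM ketoconazole as full inhibition.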
smiles,measurement,setting,value
CC(C)(C)c1ccc(CN2CCN([C@H](c3ccccc3)c3ccc(Cl)cc3)CC2)cc1,Potency,[1],> 11.4 µM
same,"activity change, negative = inhibition",[2],2.89%
same,"activity change, negative = inhibition",[3],-9.36%
same,"activity, negative = inhibition",[4],0.758%
same,Potency,[5],> 46 µM
same,Potency,[6],> 9.22 µM
same,Potency,[7],inactive
same,Potency,[8],inactive
same,outcome,[9],inactive
same,Potency,[10]; parasite line A,7.94 µM (active)
same,Potency,[10]; parasite line B,12.6 µM (active)
same,Potency,AS120,7.94 µM (active)
same,Potency,ATS189,8.91 µM (active)
same,Potency,W2,3.38 µM (active)
Cc1cc(O)c(-c2cc(O)c(C)cc2O)cc1O,Potency,[1],> 11.4 µM
same,"activity change, negative = inhibition",[2],-22.9%
same,Potency,[11],3.98 µM (active)
same,Potency,[5],> 46 µM
same,Potency,[6],> 9.22 µM
same,Potency,[7],inactive
same,Potency,[8],inactive
same,Potency,[12],1.26 µM (active)
same,Potency,[13],inactive
same,Potency,[14],inactive
same,Potency,[15],0.794 µM (active)
O=C(O)[C@@H](O)[C@@H](O)[C@H](O)C(=O)CO,Potency,[1],> 11.4 µM
same,"activity change, negative = inhibition",[2],-1.75%
same,"activity change, negative = inhibition",[3],-10.1%
same,"activity, negative = inhibition",[4],9.54%
same,Potency,[5],> 46 µM
same,Potency,[6],> 9.22 µM
same,Potency,[7],inactive
same,Potency,[8],inactive
same,outcome,[9],inactive
same,"activity, negative = inhibition",[10]; parasite line A,6.93%
same,"activity, negative = inhibition",[10]; parasite line B,7.4%
same,Potency,AS120,inactive
same,Potency,ATS189,inactive
same,Potency,W2,inactive
O=[N+]([O-])c1ccc([C@@H](Nc2ccccc2)c2ccc3cccnc3c2O)cc1,Potency,[1],> 11.4 µM
same,"activity change, negative = inhibition",[2],-13.7%
same,"activity change, negative = inhibition",[11],-21.3% [at 2.29 µM]
same,Potency,[5],> 46 µM
same,Potency,[6],> 9.22 µM
same,Potency,[7],inactive
same,Potency,[8],inactive
same,Potency,[15],3.98 µM (active)
CSc1ncnc2c1ncn2CC(=O)[C@H]1CC[C@H]2[C@H]3CCC4=CC(=O)CC[C@@]4(C)[C@@H]3CC[C@@]12C,Potency,[1],> 11.4 µM
same,"activity change, negative = inhibition",[2],-21.5%
same,Potency,[11],3.98 µM (active)
same,Potency,[5],> 46 µM
same,Potency,[6],> 9.22 µM
same,Potency,[7],inactive
same,Potency,[8],inactive
same,"activity change, negative = inhibition",[16],-20.1% [at 11.4 µM]
same,Potency,[14],inactive
same,Potency,[15],inactive
Cc1cc(Cc2cc(C)cc(C(C)(C)C)c2O)c(O)c(Cc2cc(C)cc(C(C)(C)C)c2O)c1,Potency,[1],> 11.4 µM
same,"activity change, negative = inhibition",[2],-27.2%
same,"activity change, negative = inhibition",[11],-15.6% [at 2.29 µM]
same,"activity, negative = inhibition",[4],6.72%
same,Potency,[5],> 46 µM
same,Potency,[7],inactive
same,Potency,[8],inactive
same,Potency,[12],3.16 µM (active)
same,Potency,[15],3.16 µM (active)
O=C(O)Cc1[nH]cnc1C(=O)O,Potency,[1],> 11.4 µM
same,"activity change, negative = inhibition",[2],-11%
same,"activity change, negative = inhibition",[3],7.88%
same,"activity, negative = inhibition",[4],-3.92%
same,Potency,[5],> 46 µM
same,Potency,[6],> 9.22 µM

# Source: PubChem BioAssay (NCATS)
